According to PubChem BioAssay:
The source made the active and inactive calls.

Legend:
[1] = tested on: PRMT1 (protein arginine N-methyltransferase 1); assay: PRMT1 binders on small-molecule microarrays, primary screen, biochemical, small-molecule microarray, 635 nm fluorescence (AID 1088); conditions: small-molecule microarray binding, higher = more signal;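 further: binding of Prmt1 protein to compounds spotted on small-molecule microarray slides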
[2] = yeast growth modulation, basal conditions, primary screen, YJM789 clinical isolate, OD600, 24 h (AID 1089);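 further: growth of clinical yeast isolate S. cerevisiae YJM 789 seeded 1000 cells per well; test concentration not given here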; conditions: S. cerevisiae YJM789 growth, higher = more signal, called active from +8 up or from −8 down
[3] = fission yeast growth modulation, primary screen, strain 972, OD600, 24 h, no modulator (AID 1090);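 further: basal condition with compound alone and no growth modifier present; test concentration not given here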; conditions: S. pombe 972 growth, higher = more signal, called active from +8 up or from −8 down
[4] = S. cerevisiae growth modulation with rapamycin, primary screen, strain BY4716, OD600, 96 h (AID 1091); conditions: higher = more signal, called active from +8 up or from −8 down; further: test concentration not given here
[5] = biological target: Torsin-1A-interacting protein 2 (Homo sapiens) (UniProt Q8NFQ8); assay: LULL1 binders on small-molecule microarray, primary screen, cell lysate, human LULL1 lysate, 635/667 nm fluorescence (AID 1092); conditions: hLULL1 lysate binding, 635 nm fluorescence, higher = more signal;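 further: probe is lysate of COS7 cells overexpressing human LULL1; score merges per-feature 667 nm fluorescence with signal-to-noise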
[6] = E. coli growth modulation, two-sided OD650, primary screen, E. coli filamentation project, strain DRC41, 24 h (AID 1093); conditions: OD650, 24 h, higher = more signal, called active from +8 up or from −8 down;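 further: MC1000 strain lacking acrAB efflux and sulA so SOS filamentation is blocked; test concentration not given here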
[7] = small-molecule microarray binders of probe aLefty2, primary screen, biochemical, biotinylated probe, 635/667 nm fluorescence (AID 1094); conditions: higher = more signal;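 further: score merges spot fluorescence near 667 nm with spot signal-to-noise ratio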
[8] = tested on: Noggin (protein binding on small-molecule microarray); assay: Noggin binders on small-molecule microarray, primary screen, biochemical, 635/667 nm fluorescence (AID 1095); conditions: 635 nm fluorescence, higher = more signal;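 further: score merges 667 nm feature fluorescence with signal to noise over triplicate slides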
[9] = biological target: Neurogenic locus notch homolog protein 3 (Homo sapiens) (UniProt Q9UM47); assay: NOTCH3 binders on small-molecule microarray, primary screen, biochemical, 635/667 nm fluorescence (AID 1096); conditions: NOTCH3 binding, 635 nm fluorescence, higher = more signal
[10] = small-molecule microarray binders of probe aEGFR, primary screen, biochemical, biotinylated probe, 635/667 nm fluorescence (AID 1097); conditions: higher = more signal;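 further: probe is a biotinylated anti-EGFR antibody binding compounds printed on slides; score combines fluorescence near 667 nm and signal to noise of each spot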
[11] = tested on: Plasmodium falciparum Sir2 (PF13_0152, Sir2A); assay: pfSir2 binders on small-molecule microarrays, primary screen, biochemical, small-molecule microarray, 635 nm fluorescence (AID 1098); conditions: small-molecule microarray binding, fluorescence 635 nm; higher = more signal;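 further: score merges spot fluorescence intensity with its signal-to-noise ratio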
[12] = small-molecule microarray binders of probe aDKK1, primary screen, biochemical, biotinylated probe, 635/667 nm fluorescence (AID 1099); conditions: higher = more signal;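 further: score merges 667nm spot fluorescence with signal to noise across triplicate slides; reference of the scale not given here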
[13] = small-molecule microarray binders of probe aCHRDL2, primary screen, biochemical, biotinylated probe, 635/667 nm fluorescence (AID 1100); conditions: higher = more signal
[14] = splicing luciferase reporter signal modulators, primary screen, spliceosome inhibition project, cell-based, HEK293, splice +/- reporter (AID 1101); conditions: luminescence, 24 h, higher = more signal, called active from +8 up or from −8 down;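 further: HEK293 cells carrying a splicing-competent luciferase reporter gene; test concentration not given here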
[15] = biological target: Fibroblast growth factor 10 (Homo sapiens) (UniProt O15520); assay: FGF10 binders on small-molecule microarrays, primary screen, biochemical, small-molecule microarray, 635 nm fluorescence (AID 1102); conditions: FGF10 binding, fluorescence 635 nm, higher = more signal
[16] = tested on: glycogen synthase kinase-3 (GSK3A per assay name; protocol says GSK3B); assay: GSK3 binders on small-molecule microarrays, primary screen, biochemical, small-molecule microarray, 635 nm fluorescence, GSK3A (AID 1103); conditions: small-molecule microarray binding, fluorescence 635 nm; higher = more signal; further: the record names both GSK3A and GSK3B
[17] = biological target: Epidermal growth factor receptor (Homo sapiens) (UniProt P00533); assay: EGFR binders on small-molecule microarrays, primary screen, biochemical, small-molecule microarray, 635 nm fluorescence (AID 1104); conditions: EGFR binding, higher = more signal;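 further: score merges 667 nm emission intensity with spot signal to noise over triplicate slides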
[18] = biological target: Follistatin-related protein 3 (Homo sapiens) (UniProt O95633); assay: FSTL3 binders on small-molecule microarrays, primary screen, biochemical, small-molecule microarray, 635 nm fluorescence (AID 1105); conditions: FSTL3 binding, higher = more signal;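 further: score merges emission near 667 nm and signal to noise per printed spot across three slides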
[19] = biological target: Dickkopf-related protein 1 (Homo sapiens) (UniProt O94907); assay: DKK1 binders on small-molecule microarrays, primary screen, biochemical, small-molecule microarray, 635 nm fluorescence scan (AID 1106); conditions: DKK1 binding, higher = more signal;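 further: score merges emission near 667 nm with signal to noise over three replicate slides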
[20] = tested on: Inhibin beta A chain (activin A); assay: INHBA (activin A) binders on microarrays, primary screen, biochemical, small-molecule microarray, 635 nm fluorescence scan (AID 1107); conditions: small-molecule microarray binding, higher = more signal;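 further: mouse activin A protein probed at 4.33 µg/mL on printed slides; score merges bound-protein fluorescence near 667 nm with spot signal-to-noise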

Follistatin-related protein 3 (Homo sapiens), sequence (O95633 whole entry, looked up): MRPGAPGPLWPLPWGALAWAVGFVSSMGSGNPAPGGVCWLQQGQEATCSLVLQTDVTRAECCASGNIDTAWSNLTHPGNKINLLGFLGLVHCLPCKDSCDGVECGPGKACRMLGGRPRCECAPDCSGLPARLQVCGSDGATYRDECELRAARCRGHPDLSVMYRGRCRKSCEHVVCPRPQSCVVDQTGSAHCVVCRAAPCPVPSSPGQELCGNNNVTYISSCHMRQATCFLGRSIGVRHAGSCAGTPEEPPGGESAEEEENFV
Epidermal growth factor receptor (Homo sapiens), sequence (P00533 whole entry, looked up): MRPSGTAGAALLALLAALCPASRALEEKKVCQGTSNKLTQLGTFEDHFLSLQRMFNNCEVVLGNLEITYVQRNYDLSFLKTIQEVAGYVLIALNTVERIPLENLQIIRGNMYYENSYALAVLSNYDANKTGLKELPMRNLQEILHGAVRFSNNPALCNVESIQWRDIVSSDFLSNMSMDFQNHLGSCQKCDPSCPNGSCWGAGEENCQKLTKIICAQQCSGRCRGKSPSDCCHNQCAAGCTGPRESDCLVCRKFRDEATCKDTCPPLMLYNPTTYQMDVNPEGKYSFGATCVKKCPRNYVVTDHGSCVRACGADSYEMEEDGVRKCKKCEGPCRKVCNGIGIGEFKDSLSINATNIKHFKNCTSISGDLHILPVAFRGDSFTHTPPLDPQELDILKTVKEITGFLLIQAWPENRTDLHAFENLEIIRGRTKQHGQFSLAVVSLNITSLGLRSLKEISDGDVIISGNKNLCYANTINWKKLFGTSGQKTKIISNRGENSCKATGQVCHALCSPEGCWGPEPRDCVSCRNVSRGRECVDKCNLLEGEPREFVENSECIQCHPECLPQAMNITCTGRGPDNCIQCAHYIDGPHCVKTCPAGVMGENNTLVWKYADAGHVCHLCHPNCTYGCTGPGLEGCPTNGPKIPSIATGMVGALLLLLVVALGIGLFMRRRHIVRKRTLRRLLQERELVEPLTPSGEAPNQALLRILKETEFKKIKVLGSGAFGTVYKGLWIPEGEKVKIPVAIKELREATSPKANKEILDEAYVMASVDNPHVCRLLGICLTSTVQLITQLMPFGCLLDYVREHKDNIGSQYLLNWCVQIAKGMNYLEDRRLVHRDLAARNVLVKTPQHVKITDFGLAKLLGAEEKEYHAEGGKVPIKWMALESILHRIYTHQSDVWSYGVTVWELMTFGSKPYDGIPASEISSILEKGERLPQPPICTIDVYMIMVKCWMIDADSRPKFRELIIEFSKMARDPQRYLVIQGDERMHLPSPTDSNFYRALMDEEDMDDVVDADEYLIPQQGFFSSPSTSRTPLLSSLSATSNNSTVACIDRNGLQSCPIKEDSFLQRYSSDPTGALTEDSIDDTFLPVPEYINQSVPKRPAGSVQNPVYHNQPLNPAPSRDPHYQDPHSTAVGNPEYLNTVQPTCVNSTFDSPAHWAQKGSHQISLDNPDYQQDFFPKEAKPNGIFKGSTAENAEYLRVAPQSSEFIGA
Torsin-1A-interacting protein 2 (Homo sapiens), sequence (Q8NFQ8 whole entry, looked up): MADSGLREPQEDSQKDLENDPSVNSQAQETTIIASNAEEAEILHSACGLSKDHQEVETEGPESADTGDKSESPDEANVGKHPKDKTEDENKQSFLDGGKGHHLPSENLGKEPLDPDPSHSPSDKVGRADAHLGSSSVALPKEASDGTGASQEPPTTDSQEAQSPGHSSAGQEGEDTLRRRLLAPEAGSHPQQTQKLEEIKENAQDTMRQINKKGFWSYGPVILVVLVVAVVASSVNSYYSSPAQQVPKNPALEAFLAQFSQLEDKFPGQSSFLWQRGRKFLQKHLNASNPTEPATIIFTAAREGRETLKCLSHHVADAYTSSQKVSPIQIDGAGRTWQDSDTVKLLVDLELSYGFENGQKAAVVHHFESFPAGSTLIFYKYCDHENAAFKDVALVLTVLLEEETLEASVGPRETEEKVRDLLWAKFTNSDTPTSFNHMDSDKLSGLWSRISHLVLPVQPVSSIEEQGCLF
Dickkopf-related protein 1 (Homo sapiens), sequence (O94907 whole entry, looked up): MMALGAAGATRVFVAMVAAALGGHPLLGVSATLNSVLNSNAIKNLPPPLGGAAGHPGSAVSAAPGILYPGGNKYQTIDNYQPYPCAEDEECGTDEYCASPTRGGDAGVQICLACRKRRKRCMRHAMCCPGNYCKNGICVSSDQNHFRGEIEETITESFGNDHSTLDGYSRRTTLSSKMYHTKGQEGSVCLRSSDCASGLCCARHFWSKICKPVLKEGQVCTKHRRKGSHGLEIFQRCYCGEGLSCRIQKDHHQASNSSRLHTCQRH
Fibroblast growth factor 10 (Homo sapiens), sequence (O15520 whole entry, looked up): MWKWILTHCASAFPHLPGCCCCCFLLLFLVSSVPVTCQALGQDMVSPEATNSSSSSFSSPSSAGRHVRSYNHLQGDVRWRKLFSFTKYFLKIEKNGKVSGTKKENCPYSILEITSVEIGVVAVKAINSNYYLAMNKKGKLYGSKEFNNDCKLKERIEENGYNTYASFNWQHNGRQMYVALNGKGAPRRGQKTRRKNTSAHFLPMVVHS
Neurogenic locus notch homolog protein 3 (Homo sapiens), sequence (Q9UM47 whole entry, looked up): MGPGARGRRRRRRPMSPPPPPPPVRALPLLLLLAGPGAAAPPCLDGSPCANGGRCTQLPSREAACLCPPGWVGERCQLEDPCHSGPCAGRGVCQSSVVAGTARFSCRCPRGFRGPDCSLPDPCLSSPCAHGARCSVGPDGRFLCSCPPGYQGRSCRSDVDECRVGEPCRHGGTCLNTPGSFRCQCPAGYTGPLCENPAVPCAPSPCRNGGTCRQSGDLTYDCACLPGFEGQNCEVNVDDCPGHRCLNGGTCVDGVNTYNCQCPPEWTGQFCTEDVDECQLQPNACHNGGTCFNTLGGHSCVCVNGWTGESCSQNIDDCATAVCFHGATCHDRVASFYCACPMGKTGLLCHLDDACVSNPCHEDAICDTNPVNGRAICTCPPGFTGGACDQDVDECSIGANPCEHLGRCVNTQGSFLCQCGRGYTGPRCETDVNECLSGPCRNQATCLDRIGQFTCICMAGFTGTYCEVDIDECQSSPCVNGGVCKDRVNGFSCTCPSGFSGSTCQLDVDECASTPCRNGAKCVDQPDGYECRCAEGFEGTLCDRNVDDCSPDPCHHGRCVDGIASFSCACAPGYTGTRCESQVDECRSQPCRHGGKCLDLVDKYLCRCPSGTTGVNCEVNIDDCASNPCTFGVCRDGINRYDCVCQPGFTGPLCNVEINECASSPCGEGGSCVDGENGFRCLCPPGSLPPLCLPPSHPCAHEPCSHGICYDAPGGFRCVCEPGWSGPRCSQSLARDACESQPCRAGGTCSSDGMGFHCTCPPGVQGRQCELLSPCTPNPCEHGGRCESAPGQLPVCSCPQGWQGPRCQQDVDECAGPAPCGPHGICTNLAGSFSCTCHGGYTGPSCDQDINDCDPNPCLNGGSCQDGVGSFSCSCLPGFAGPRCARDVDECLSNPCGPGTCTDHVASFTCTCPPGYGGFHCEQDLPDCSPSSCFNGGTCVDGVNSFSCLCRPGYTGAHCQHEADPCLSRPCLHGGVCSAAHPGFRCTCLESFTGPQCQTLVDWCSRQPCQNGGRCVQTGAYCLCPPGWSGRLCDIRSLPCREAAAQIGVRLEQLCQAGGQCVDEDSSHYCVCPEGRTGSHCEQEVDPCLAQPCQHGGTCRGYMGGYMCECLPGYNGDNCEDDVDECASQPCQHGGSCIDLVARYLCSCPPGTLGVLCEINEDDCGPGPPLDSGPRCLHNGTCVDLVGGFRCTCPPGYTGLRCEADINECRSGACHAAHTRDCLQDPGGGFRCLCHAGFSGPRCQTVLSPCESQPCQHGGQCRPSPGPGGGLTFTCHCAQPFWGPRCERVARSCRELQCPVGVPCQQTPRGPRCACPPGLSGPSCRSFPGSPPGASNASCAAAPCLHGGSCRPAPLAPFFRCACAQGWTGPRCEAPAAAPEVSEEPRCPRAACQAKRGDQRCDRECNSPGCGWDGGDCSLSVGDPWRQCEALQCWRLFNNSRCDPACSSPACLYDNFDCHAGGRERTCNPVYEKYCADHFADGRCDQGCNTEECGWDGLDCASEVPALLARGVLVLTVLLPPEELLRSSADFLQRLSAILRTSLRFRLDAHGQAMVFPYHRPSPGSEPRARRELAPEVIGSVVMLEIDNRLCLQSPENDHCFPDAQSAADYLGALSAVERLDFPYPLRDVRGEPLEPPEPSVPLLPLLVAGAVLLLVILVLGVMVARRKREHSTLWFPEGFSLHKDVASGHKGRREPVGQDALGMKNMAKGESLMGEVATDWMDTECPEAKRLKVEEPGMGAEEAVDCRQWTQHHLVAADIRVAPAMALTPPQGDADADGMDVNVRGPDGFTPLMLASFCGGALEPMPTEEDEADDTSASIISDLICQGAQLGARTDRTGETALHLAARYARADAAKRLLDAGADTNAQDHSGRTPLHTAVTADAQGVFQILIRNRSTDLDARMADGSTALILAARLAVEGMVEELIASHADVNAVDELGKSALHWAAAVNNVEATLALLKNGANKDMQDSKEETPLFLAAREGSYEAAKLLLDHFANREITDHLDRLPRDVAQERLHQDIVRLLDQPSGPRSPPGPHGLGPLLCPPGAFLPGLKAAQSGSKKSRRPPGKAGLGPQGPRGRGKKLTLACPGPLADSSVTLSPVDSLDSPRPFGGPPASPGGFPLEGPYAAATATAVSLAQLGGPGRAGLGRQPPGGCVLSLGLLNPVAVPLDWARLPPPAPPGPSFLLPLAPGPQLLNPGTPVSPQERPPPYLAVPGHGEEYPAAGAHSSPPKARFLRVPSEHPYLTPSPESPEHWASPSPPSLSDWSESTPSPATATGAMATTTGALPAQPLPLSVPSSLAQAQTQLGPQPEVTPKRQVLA

| SMILES | composite z-score [1] | z-score [2] | z-score [3] | z-score [4] | composite z-score [5] | z-score [6] | composite z-score [7] | composite z-score [8] | composite z-score [9] | composite z-score [10] | composite z-score [11] | composite z-score [12] | composite z-score [13] | z-score [14] | composite z-score [15] | composite z-score [16] | composite z-score [17] | composite z-score [18] | composite z-score [19] | composite z-score [20] |
| --- | --- | --- | --- | --- | --- | --- | --- | --- | --- | --- | --- | --- | --- | --- | --- | --- | --- | --- | --- | --- |
| CC(C)[Si](C#C[Si](C(C)C)(C(C)C)C(C)C)(O[C@H](C)c1cn(Cc2ccccc2)nn1)C(C)C | 1.04 | 0.319 (inactive) | 0.497 (inactive) | -0.109 (inactive) | 1.92 | 1.32 (inactive) | -0.0936 | 0.369 | 0.928 | 0.0026 | 0.733 | -0.0531 | -0.252 | -0.9 (inactive) | 0.584 | 0.856 | 0.361 | 0.688 | 0.0811 | -0.353 |
| O=C1C[C@@](C(=O)NCc2ccccc2)(c2ccc([N+](=O)[O-])cc2)[C@@H](c2ccc(CO)cc2)N1CC12CC3CC(CC(C3)C1)C2 | 1.54 | 0.893 (inactive) | 0.639 (inactive) | 8.2 (active) | 2.39 | 0.657 (inactive) | -0.0965 | 1.52 | 1.15 | -0.166 | 1.62 | -0.387 | -0.371 | -0.859 (inactive) | 1.06 | 1.13 | 0.385 | 0.837 | 0.0703 | 0.0162 |
| [N-]=[N+]=Nc1ccccc1C[C@@]1(C(=O)N2CCCCC2)N=C(c2ccc(OCCCO)cc2)O[C@@H]1c1ccccc1 | 1.14 | -1.96 (inactive) | -2.65 (inactive) | 0.737 (inactive) | 2.97 | 2.76 (inactive) | 0.101 | 0.0588 | 1.04 | -0.0382 | 1.18 | 0.901 | 1.07 | -0.969 (inactive) | 0.465 | 1.29 | -0.209 | 0.112 | -0.174 | 0.803 |
| COCC(=C=CC[C@H](O)c1cccc(OCCO)c1)C[C@H](O)c1cc(Cl)cc(Cl)c1O | 1.54 | 1.11 (inactive) | -0.6 (inactive) | -0.225 (inactive) | 1.29 | 0.706 (inactive) | -0.143 | 0.908 | 1.04 | 0.0837 | 0.516 | -0.0921 | -0.174 | 0.102 (inactive) | 1.55 | 1.17 | 0.331 | 0.785 | 0.551 | 0.712 |
| Cc1c(NC(=O)/C(C#N)=C/c2cccc([N+](=O)[O-])c2)c(=O)n(-c2ccccc2)n1C | 0.366 | -3.18 (inactive) | -2.55 (inactive) | -2.2 (inactive) | 1.92 | 0.0751 (inactive) | -0.26 | 0.21 | 1.07 | 0.006 | 0.141 | -0.123 | -0.413 | -0.911 (inactive) | 0.455 | 0.797 | 0.53 | 0.53 | 0.561 | 0.107 |
| CC1CC/C=C\[C@H]2OC34C=CCN(Cc5ccccc5)C(=O)[C@H]3N(C(C)CO)C(=O)[C@@H]4C2C(=O)O1 (stereo not given in full) | -0.938 | -0.875 (inactive) | -1.48 (inactive) | -0.577 (inactive) | 0.44 | 0.524 (inactive) | -0.092 | 0.392 | 0.158 | -0.0916 | -0.588 | -0.169 | -0.506 | 0.441 (inactive) | 0.0204 | -0.444 | -0.492 | 0.196 | 0.33 | 0.951 |
| CC(C)(C)OC(=O)CC[C@]1(C(=O)NCCN2CCOCC2)COC(c2ccc(OCCCO)cc2)=N1 | 1.47 | 0.57 (inactive) | 0.41 (inactive) | -0.342 (inactive) | 3.4 | 0.99 (inactive) | -0.0984 | 1.05 | 1.03 | -0.0656 | 0.706 | 0.0968 | 0.465 | -0.686 (inactive) | 1.42 | 0.743 | -0.422 | 0.683 | -0.105 | 0.295 |
| C=CCC(OC(C)=O)[C@@H]1[C@@H](N(Cc2cc3ccccc3o2)C(=O)Cc2ccc(OC)cc2)c2cc(OCCCO)ccc2N1C(=O)c1ccc2ccccc2c1 (stereo not given in full) | -0.843 | -0.179 (inactive) | 0.568 (inactive) | 0.194 (inactive) | -0.266 | -0.457 (inactive) | -0.0097 | -0.104 | -0.379 | -0.201 | 1.02 | -0.172 | 0.395 | -0.564 (inactive) | -0.0205 | -0.683 | -0.536 | -0.0573 | -0.306 | 1.16 |
| C#CCOc1ccc(C[C@@H](C(=O)OC)N(CC#C)[C@@H](/C=C/C2CC2)[C@H](O)Cc2ccccc2)cc1 | -0.828 | 0.591 (inactive) | 0.027 (inactive) | 1.29 (inactive) | -0.361 | -0.914 (inactive) | -0.0561 | -0.446 | -0.384 | -0.312 | -0.103 | -0.285 | 0.846 | 0.0683 (inactive) | -0.327 | -0.829 | -0.92 | -0.806 | -0.429 | 0.899 |
